Where a name gives a salt, the structure may show the parent alone. Among all 1,500 compounds or so, about 30 (2%) showed activity. For the sample, actives were picked, then their nearest neighbours and some compounds at random. A number with no mark means an inactive call.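 Rule for the calls: active = robust z-score below -2; a few such results were not called.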

This test has as its system optoTopBP1 Flp-In 293 T-REx (HEK293) cells. Nature of the test: light-induced TopBP1 condensate (nuclear foci) count, plate-normalised robust z-score vs non-control wells; higher = more TopBP1 condensates (negative = condensation inhibitor), active = hit call of the paper. The note with it: 10 µM; incubation time 2 h.
In the case of `O=c1oc2cc(O)ccc2s1` [Tioxolone], the “light-induced TopBP1 condensate (z-score)” value was 0.00597.

As to `CC(C)=CCOc1ccc(/C=C/C(=O)c2ccc(OCC=C(C)C)cc2OCC(=O)O)cc1` [Sofalcone], the “light-induced TopBP1 condensate (z-score)” value was 0.373.

As for `C[C@@H]1C[C@H]2[C@@H]3C[C@H](F)C4=CC(=O)C=C[C@]4(C)[C@@]3(F)[C@@H](O)C[C@]2(C)[C@@]1(O)C(=O)COC(=O)C(C)(C)C` [Flumethasone pivalate], the “light-induced TopBP1 condensate (z-score)” value is -0.352.

In the case of `COc1cc(C(=O)NCc2ccc(OCCN(C)C)cc2)cc(OC)c1OC` [Trimethobenzamide hydrochloride], the “light-induced TopBP1 condensate (z-score)” value was -0.218.

Turning to `CC(C)N1CCN(c2ccc(OCC3COC(Cn4cncn4)(c4ccc(Cl)cc4Cl)O3)cc2)CC1` (stereo not drawn) [Terconazole], the “light-induced TopBP1 condensate (z-score)” value was -0.114.

For the compound `CCC(C)n1ncn(-c2ccc(N3CCN(c4ccc(OCC5COC(Cn6cncn6)(c6ccc(Cl)cc6Cl)O5)cc4)CC3)cc2)c1=O` (stereo not drawn) [Itraconazole], the “light-induced TopBP1 condensate (z-score)” value is -0.757.

Consider `C#Cc1cccc(Nc2ncnc3cc(OCCOC)c(OCCOC)cc23)c1` [Erlotinib], for which the “light-induced TopBP1 condensate (z-score)” value was 1.27.

Take `CO/N=C(\C(=O)N[C@@H]1C(=O)N2C(C(=O)OC(C)OC(C)=O)=C(COC(N)=O)CS[C@H]12)c1ccco1` (stereo partly drawn) [Cefuroxime axetil]: the “light-induced TopBP1 condensate (z-score)” value is -0.531.

Turning to `CC1(C)S[C@@H]2[C@H](NC(=O)C(c3ccccc3)S(=O)(=O)O)C(=O)N2[C@H]1C(=O)O` (stereo partly drawn) [Sulbenicillin sodium salt], the “light-induced TopBP1 condensate (z-score)” value is 0.523.

On to `N[C@@H](CCC(=O)N[C@@H](CS)C(=O)NCC(=O)O)C(=O)O` [Glutathione], for which the “light-induced TopBP1 condensate (z-score)” value is 1.35.

`CC(=O)O[C@@]12CO[C@@H]1C[C@H](O)[C@@]1(C)C(=O)[C@H](O)C3=C(C)[C@@H](OC(=O)[C@H](O)[C@@H](NC(=O)OC(C)(C)C)c4ccccc4)C[C@@](O)([C@@H](OC(=O)c4ccccc4)[C@H]21)C3(C)C` [Docetaxel]: the “light-induced TopBP1 condensate (z-score)” value is -1.72.

Turning to `O=C(O)c1ccccc1Nc1cc(Cl)ccc1C(=O)O` [Lobenzarit disodium], the “light-induced TopBP1 condensate (z-score)” value was 0.707.

With `NC(=O)c1ncn([C@@H]2O[C@H](CO)[C@@H](O)[C@H]2O)c1O` [Mizoribine], the “light-induced TopBP1 condensate (z-score)” value was -0.419.

For the compound `C[C@@H](CN1CC(=O)NC(=O)C1)N1CC(=O)NC(=O)C1` [Dexrazoxane hydrochloride], the “light-induced TopBP1 condensate (z-score)” value was -0.035.

On to `CN1CCC(OC(c2ccccc2)c2ccccc2)CC1` [Diphenylpyraline hydrochloride], for which the “light-induced TopBP1 condensate (z-score)” value was -0.243.

With `CCOc1ccc2nc3cc(N)ccc3c(N)c2c1` [Ethacridine lactate], the “light-induced TopBP1 condensate (z-score)” value was 0.0605.

On to `OCCN1CCN(CCCN2c3ccccc3C=Cc3ccccc32)CC1` [Opipramol dihydrochloride], for which the “light-induced TopBP1 condensate (z-score)” value was -0.102.

Regarding `CO[C@@]12[C@H](COC(N)=O)C3=C(C(=O)C(C)=C(N)C3=O)N1C[C@@H]1N[C@@H]12` [Mitomycin C], the “light-induced TopBP1 condensate (z-score)” value is -0.867.

`O=C(Cn1cnnn1)N[C@@H]1C(=O)N2C(C(=O)O)=C(CSc3nncs3)CS[C@H]12` [Ceftezole]: the “light-induced TopBP1 condensate (z-score)” value was -0.707.

`CC(=O)OC[C@H]1O[C@@H]([S-])[C@H](OC(C)=O)[C@@H](OC(C)=O)[C@@H]1OC(C)=O.CCP(CC)CC.[Au+]` [Auranofin]: the “light-induced TopBP1 condensate (z-score)” value is -4.74 (active).

In the case of `Oc1c(Cl)cc(Cl)c2cccnc12` [Chloroxine], the “light-induced TopBP1 condensate (z-score)” value was -0.15.

`N=C(N)NCCN1CCCCCCC1` [Guanethidine sulfate]: the “light-induced TopBP1 condensate (z-score)” value was -0.799.

For `O=C1c2cccc(O)c2C(=O)c2c(O)cccc21` [1,8-Dihydroxyanthraquinone], the “light-induced TopBP1 condensate (z-score)” value was -2.97 (active).

With `C=C1c2c(Cl)ccc(O)c2C(=O)C2=C(O)[C@]3(O)C(=O)C(C(N)=O)=C(O)[C@@H](N(C)C)[C@@H]3[C@@H](O)[C@H]12.O=C(O)c1cc(S(=O)(=O)O)ccc1O` [Meclocycline sulfosalicylate], the “light-induced TopBP1 condensate (z-score)” value was 0.506.

`COc1ccc(C2C(=O)c3ccccc3C2=O)cc1` [Anisindione]: the “light-induced TopBP1 condensate (z-score)” value was 0.789.

For `CCC[C@@H]1C[C@@H](C(=O)N[C@@H]([C@H]2O[C@H](SC)[C@H](O)[C@@H](O)[C@H]2O)[C@H](C)Cl)N(C)C1` [Clindamycin hydrochloride], the “light-induced TopBP1 condensate (z-score)” value was 0.556.

On to `CCc1ccc(C(=O)C(C)CN2CCCCC2)cc1` (stereo not drawn) [Eperisone HCl], for which the “light-induced TopBP1 condensate (z-score)” value is 1.18.

Consider `Cc1c(Cl)cccc1Nc1ccccc1C(=O)O` [Tolfenamic acid], for which the “light-induced TopBP1 condensate (z-score)” value is -0.245.

Turning to `CCCCc1ccc2[nH]c(NC(=O)OC)nc2c1` [Parbendazole], the “light-induced TopBP1 condensate (z-score)” value is -0.867.

In the case of `N[C@H](Cc1ccccc1)C(=O)O` [D-phenylalanine], the “light-induced TopBP1 condensate (z-score)” value is -1.1.

With `CC1=C(C)C(=O)C(C(CCCCCC(=O)O)c2ccccc2)=C(C)C1=O` (stereo not drawn) [Seratrodast], the “light-induced TopBP1 condensate (z-score)” value was -1.1.

Regarding `CCCCCCCCCCCCCCCC[N+](C)(C)CCN(Cc1ccc(OC)cc1)c1ncccn1` [Thonzonium bromide], the “light-induced TopBP1 condensate (z-score)” value is -2.49 (active).

As to `Cn1ccnc1S` [Methimazole], the “light-induced TopBP1 condensate (z-score)” value is -0.456.

Consider `COc1cc(N)cn[n+]1-c1ccccc1` [Amezinium metilsulfate], for which the “light-induced TopBP1 condensate (z-score)” value was 0.428.

As to `CC(C(=O)O)c1ccc(C(=O)c2cccs2)cc1` (stereo not drawn) [Suprofen], the “light-induced TopBP1 condensate (z-score)” value is -0.434.

As to `Cc1cc(C(C)(C)CC(C)(C)C)ccc1OCCOCC[N+](C)(C)Cc1ccccc1` [Methyl benzethonium chloride], the “light-induced TopBP1 condensate (z-score)” value was -0.593.

For the compound `NCCCC(O)(P(=O)(O)O)P(=O)(O)O` [Alendronate sodium], the “light-induced TopBP1 condensate (z-score)” value is -0.706.

As to `CC(C)=C/C(C)=N/Nc1nncc2ccccc12` [Budralazine], the “light-induced TopBP1 condensate (z-score)” value is -0.574.

In the case of `O=C(CCCl)NCc1ccccc1` [Beclamide], the “light-induced TopBP1 condensate (z-score)” value is 0.736.

In the case of `CN[C@@H]1[C@@H](O[C@H]2O[C@H](CO)[C@@H](N)[C@H](O)[C@H]2O)OC2C[C@@H](N)[C@@H](O[C@H]3[C@H](O)[C@@H](O)[C@H](N)C[C@@H]3N)OC2[C@@H]1O` (stereo partly drawn) [Apramycin], the “light-induced TopBP1 condensate (z-score)” value was 0.974.

For `Cc1cccc(C)c1OCC(=O)N[C@@H](Cc1ccccc1)[C@@H](O)C[C@H](Cc1ccccc1)NC(=O)[C@H](C(C)C)N1CCCNC1=O` [Lopinavir], the “light-induced TopBP1 condensate (z-score)” value was 0.599.

For the compound `O=C1[C@H]2CCCC[C@H]2C(=O)N1CCCCN1CCN(c2nsc3ccccc23)CC1` [Perospirone], the “light-induced TopBP1 condensate (z-score)” value is -0.904.

Regarding `COc1cccc2c1C(=O)c1c(O)c3c(c(O)c1C2=O)C[C@@](O)(C(=O)CO)C[C@@H]3O[C@H]1C[C@H](N)[C@@H](O)[C@H](C)O1` [Epirubicin hydrochloride], the “light-induced TopBP1 condensate (z-score)” value is -3.05 (active).

Take `COCCCOc1ccnc(C[S+]([O-])c2nc3ccccc3[nH]2)c1C` (stereo not drawn) [Rabeprazole Sodium salt]: the “light-induced TopBP1 condensate (z-score)” value is -0.658.

On to `CC(=O)N[C@H]1[C@H]([C@H](O)[C@H](O)CO)OC(C(=O)O)=C[C@@H]1NC(=N)N` [Zanamivir], for which the “light-induced TopBP1 condensate (z-score)” value was -0.513.

For the compound `O=c1[nH]cnc2c1ncn2[C@@H]1O[C@H](CO)[C@@H](O)[C@H]1O` [Inosine], the “light-induced TopBP1 condensate (z-score)” value is -0.394.

`Cc1cccn2c(=O)c(-c3nnn[nH]3)cnc12` [Pemirolast potassium]: the “light-induced TopBP1 condensate (z-score)” value is 0.448.

Consider `Cc1c(Cl)cccc1Nc1ncccc1C(=O)O` [Clonixin Lysinate], for which the “light-induced TopBP1 condensate (z-score)” value was 0.77.

In the case of `Nc1nc(=S)c2ncn([C@@H]3O[C@H](CO)[C@@H](O)[C@H]3O)c2[nH]1` [Thioguanosine], the “light-induced TopBP1 condensate (z-score)” value is 1.17.

On to `CN[C@@H]1[C@H](O)[C@H](NC)[C@H]2O[C@@]3(O)C(=O)C[C@@H](C)O[C@H]3O[C@@H]2[C@H]1O` [Spectinomycin dihydrochloride], for which the “light-induced TopBP1 condensate (z-score)” value was 0.546.

As to `CCCCOC(=O)c1ccccc1Nc1cccc(C(F)(F)F)c1` [Ufenamate], the “light-induced TopBP1 condensate (z-score)” value is -0.0275.

For `COc1cc(C(=O)NC2CCCNC2)cc(OC)c1OC` (stereo not drawn) [Troxipide], the “light-induced TopBP1 condensate (z-score)” value is -0.997.

Take `CC[C@@H]([C@H](C)O)n1ncn(-c2ccc(N3CCN(c4ccc(OC[C@@H]5CO[C@@](Cn6cncn6)(c6ccc(F)cc6F)C5)cc4)CC3)cc2)c1=O` [Posaconazole]: the “light-induced TopBP1 condensate (z-score)” value was -2.52 (active).

Turning to `Cc1ccc(C)c(OCCCC(C)(C)C(=O)O)c1` [Gemfibrozil], the “light-induced TopBP1 condensate (z-score)” value is 0.575.

For the compound `CC(C)[C@H]1CC[C@H](C(=O)N[C@H](Cc2ccccc2)C(=O)O)CC1` [Nateglinide], the “light-induced TopBP1 condensate (z-score)” value is -0.706.

Regarding `O=C(NCCO[N+](=O)[O-])c1cccnc1` [Nicorandil], the “light-induced TopBP1 condensate (z-score)” value is 0.468.

With `CCCNC(C)(C)C(=O)Nc1ccccc1C` [Quatacaine], the “light-induced TopBP1 condensate (z-score)” value is -0.106.

Turning to `CN(C)c1ccc2nc3ccc(=[N+](C)C)cc-3sc2c1` [Methylene blue], the “light-induced TopBP1 condensate (z-score)” value was -8.05 (active).

Take `CO[C@H]1/C=C/O[C@@]2(C)Oc3c(C)c(O)c4c(c3C2=O)C2=NC3(CCN(CC(C)C)CC3)NC2=C(NC(=O)/C(C)=C\C=C\[C@H](C)[C@H](O)[C@@H](C)[C@@H](O)[C@@H](C)[C@H](OC(C)=O)[C@@H]1C)C4=O` [Rifabutin]: the “light-induced TopBP1 condensate (z-score)” value is -0.0256.

For `CC(C)(C)C(O)/C=C/c1ccc2c(c1)OCO2` (stereo not drawn) [Stiripentol], the “light-induced TopBP1 condensate (z-score)” value is 1.26.

Take `Cc1cc2nc3ccc(N(C)C)cc3[s+]c2cc1N` [Tolonium chloride]: the “light-induced TopBP1 condensate (z-score)” value was -9.72 (active).

With `Clc1ccc(C(Cn2ccnc2)OCc2csc3c(Cl)cccc23)c(Cl)c1` (stereo not drawn) [Sertaconazole nitrate], the “light-induced TopBP1 condensate (z-score)” value was 0.206.

As for `COC(=O)C1=C(C)NC(C)=C(C(=O)O[C@H]2CCN(Cc3ccccc3)C2)[C@H]1c1cccc([N+](=O)[O-])c1` [Barnidipine Hydrochloride], the “light-induced TopBP1 condensate (z-score)” value was -1.06.

(Values after the supplement of paper PMC12582362.)
